PfM18AAP inh: PfM18AAP inhibitors, malaria aminopeptidase, primary screen, biochemical, QFRET, recombinant enzyme; M18 aspartyl aminopeptidase (Plasmodium falciparum 3D7); H-Glu-NHMec fluorogenic cleavage; inhibition, % at 7.35 µM; 290,000 compounds, 1.2% hits; AID 1822, 2009;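 active means inhibition above the campaign mean inhibition over all tested compounds plus 3 SD, cut at about 28% in these data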
Rce1 inhib: yeast Rce1p protease inhibitors, primary screen, biochemical, fluorescence, cell-free homogeneous; CAAX prenyl protease 2 (Saccharomyces cerevisiae (strain ATCC 204508 / S288c)), Q03530; AID 2563, 2010; 290,000 compounds, 0.27% hits; yeast membranes, quenched prenylated peptide cleavage fluorescence; calls only;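 active means fall in fluorescence gain of 50% or more versus controls, with final raw signal at or below 3038400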
Target sequence (Q03530 whole entry, looked up): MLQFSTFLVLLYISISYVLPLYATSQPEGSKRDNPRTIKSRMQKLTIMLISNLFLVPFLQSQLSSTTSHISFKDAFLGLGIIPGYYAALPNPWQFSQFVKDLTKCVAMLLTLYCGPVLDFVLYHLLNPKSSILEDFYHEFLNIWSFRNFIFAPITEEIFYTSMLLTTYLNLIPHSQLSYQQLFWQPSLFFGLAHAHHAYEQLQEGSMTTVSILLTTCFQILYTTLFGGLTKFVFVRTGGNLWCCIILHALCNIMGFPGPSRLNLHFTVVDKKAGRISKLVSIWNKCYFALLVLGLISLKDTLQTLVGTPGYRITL
FID counter: compounds displacing fluorescent DNA intercalator, primary screen, artefact control for HCV NS3 helicase inhibitor project, biochemical, FID fluorescence. DNA fluorescent intercalator displacement. inhibition, % at 7.9 µM. 290,000 compounds, 0.17% hits. AID 1845, 2009; in the data active means inhibition above about 37%;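 further: higher means more ethidium bromide displaced from hairpin DNA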
Kir21 block: inhibitors of mouse Kir2.1 inward-rectifier potassium channel | Inward rectifier potassium channel 2 (Mus musculus), P35561 | HEK293-Kir2.1, FluxOR thallium flux fluorescence; stronger effect = lower value | B-score at 10 µM | 310,000 compounds, 0.85% hits | AID 1672, 2009;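 active means fluorescence ratio B-score at or below minus 3 SD of library scores, with starting-brightness B-score within 2 SD, cut at about -4.2 in these data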;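 further: channel flux triggered by added potassium and thallium sulfate stimulus; B-score of peak minus minimum fluorescence over baseline after thallium stimulus; more negative B-score means stronger Kir2.1 block with less thallium influx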
A number is an active result; . = inactive; / = not tested or not shown; + = active, no number. This is a sample that favours compounds with a hit; in the whole collection about 2.3% have one here.

SMILES	PfM18AAP inh	Rce1 inhib	FID counter	Kir21 block
O=C1C=CC(=O)C(C2=C3C(=O)N(CCc4ccccc4)CC(=O)N3CCC2)=C1	.	.	.	-7
NC(=S)N/N=C/c1ccc2cccc(OCc3ccccc3)c2n1	44	.	.	.
COc1ccc(S(=O)(=O)N2CCc3cc4c(cc3C2C)OCCCO4)cc1 (configuration not stated)	.	.	.	-4.4
O=C(CSc1ccc([N+](=O)[O-])cn1)Nc1ccccc1N1CCOCC1	.	.	.	-4.6
CC(C(=O)Nc1ccccc1Oc1ccccc1)c1ccccc1 (configuration not stated)	.	.	.	-5
COc1cccc(N2C(=O)CC(Nc3ccc(N4CCOCC4)cc3)C2=O)c1 (configuration not stated)	29.4	.	.	.
O=C(Nc1ccc(Cl)cc1)Nc1ccccn1	.	.	.	.
O=C(CSc1nc2ccccc2o1)Nc1ccccc1N1CCOCC1	.	.	.	-8.8
O=C1NC2(CCCC2)C(=O)N1CC(=O)N(Cc1ccccc1)c1ccccc1	/	.	/	.
CC(NCCC1(C(C)C)CCOC(C)(C)C1)c1cccs1 (configuration not stated)	.	.	.	.
CS(=O)(=O)Nc1ccccc1C(=O)NCc1ccccc1Cl	.	+	.	.
CCCC(O)(c1ccc(CC)cc1)C(CN1CCOCC1)c1ccccc1 (configuration not stated)	.	.	.	.
COc1ccc(C2C(C(C)=O)=C(C)N=c3s/c(=C\c4cc(C)n(C)c4C)c(=O)n32)c(OC)c1 (configuration not stated)	.	.	.	.
COCC1CCN(C(=O)C2CCC(=O)N(C3CCCCCC3)C2)CC1 (configuration not stated)	.	.	.	.
O=C(O)c1cccc(-n2c(O)c(C=C3N=c4ccccc4=N3)sc2=S)c1	31	.	.	.
CCOC(=O)NN1C(=O)c2ccccc2NC1c1ccccn1 (configuration not stated)	29.7	.	.	.
COc1ccccc1Nc1c2ccccc2nc2ccccc12	.	.	.	-5
COC(C(=O)N/N=C(\C)c1ccc(C(C)(C)C)cc1)c1ccccc1 (configuration not stated)	.	.	.	.
CCN(CC)Cc1cc2[nH]c3c4ccc(Cl)cc4ncc3c2cc1OC	.	.	58.8	.
CCOc1cc(C(c2c(C)[nH][nH]c2=O)c2c(C)[nH][nH]c2=O)ccc1OC(=O)c1cccc([N+](=O)[O-])c1	.	.	.	.
CCC1CCc2sc(C(=O)NCC(c3ccc(OC)cc3)N3CCCC3)cc2C1 (configuration not stated)	/	.	/	.
S=C(Sc1ccc(Cl)cc1)Sc1ccc(Cl)cc1	.	.	.	.
CC(C)(C)OC(=O)NCCc1nnc(SCc2ccccc2)o1	.	.	.	-6.1
O=C(O)Cc1sc(N/N=C\c2ccncc2)nc1-c1ccccc1	.	.	.	.
COc1cc(-c2nc3cnccn3c2Nc2ccccc2)ccc1O	.	.	.	.
SMILES	PfM18AAP inh	Rce1 inhib	FID counter	Kir21 block
CCn1cc(CN2CCCC(CO)(Cc3ccc(F)cc3)C2)c2ccccc21 (configuration not stated)	.	.	.	-5.16
COc1cccc(/C=C/C(=O)c2ccc(C)c([N+](=O)[O-])c2)c1	.	.	.	-5.75
Cc1c(NC(=O)CN2C(=O)NC3(CCC(C)CC3)C2=O)c(=O)n(-c2ccccc2)n1C (configuration not stated)	.	.	.	.
COc1cc(-c2nc3ccccn3c2/N=C/c2cc(OC)c(OC)c(OC)c2)ccc1O	.	+	.	.
CC(=O)c1ccc(N(C(=O)CNC(=O)c2ccco2)C(C(=O)NC2CCCC2)c2ccncc2)cc1 (configuration not stated)	.	.	.	.
CCCCNCCOCCOc1ccc(Cl)cc1Br	.	.	.	-6.1
O=C(CSc1ncn[nH]1)N1CCN(S(=O)(=O)c2ccc(Cl)cc2)CC1	.	.	.	.
Cc1nn2c(=O)cc(CSCC(=O)Nc3ccccc3Cl)nc2s1	.	.	.	.
Cc1nn(CCC(=O)O)c2nc(-c3cccnc3)cc(C(F)(F)F)c12	.	+	.	.
CCN(Cc1ccncc1)C(=O)c1cc(COc2c(F)cccc2F)on1	.	.	.	.
Cc1cc(C)c2nc(-c3ccccn3)cc(C(=O)NCc3cc(C)n(C)n3)c2c1	.	.	.	.
CCn1c(CSc2nc3ccccc3s2)nnc1SCC(N)=O	.	.	.	.
CC(C)n1c(=O)[nH]c2ccccc21	.	.	.	.
